From ChEMBL document CHEMBL4513216, “Probing the Open Global Health Chemical Diversity Library for Multistage-Active Starting Points for Next-Generation Antimalarials” (ACS Infect Dis, 2020)
About 2,700 (4%) of roughly 68,000 compounds showed an effect of 50% or more. Shown is part of a subset that was picked to be rich in strong results.

Tested on: Plasmodium berghei
Assay: Screen against P. berghei liver stage (PbLuc), transformed with Luciferase, at 2uM
Type: functional, HepG2
Conditions: tested at 2 uM

Structure (SMILES) | INHIBITION
Cn1cc(N2CCN(c3ccc(C#N)cc3Br)CC2=O)cn1 | 42.2%
CC(CN1CCCC1=O)NC(=O)c1ccc(C(F)(F)F)[nH]c1=O (centres undefined) | -85.12%
Cc1cc(CN(C)C(=O)CN2CCCC2=O)no1 | 51.36%
O=C(c1ccoc1)N(Cc1ccncc1)C1CC1 | -37.38%
Nc1nc(CCC(=O)N2C[C@H](c3ccccc3)[C@@H](N)C2)cs1 | -10.1%
Cc1ccc([C@]2(O)CC[C@H]3CN(Cc4ccncc4)C[C@H]32)nc1 | 51.35%
CCN1CCC2(CC1)OCCN2C(=O)c1cc(Cl)c(OC)c(Cl)c1 | 19.62%
Cc1cnn(CC(C)Nc2nc(C)cc(N(C)C)n2)c1 (centres undefined) | -28.68%
COc1ncc(NCc2ccc(C#N)cc2)cc1C(N)=O | 63.31%
O=C(O)c1c(NC2CCC2)ncc2c1CCN(C1CCOC1)C2 (centres undefined) | 45.12%
O=C(NC1CC1)C1CN(c2nc3ccccc3s2)CCN1 (centres undefined) | -17.07%
CCn1cnnc1CNC(=O)N(C)Cc1c(F)cccc1Cl | -17.88%
O=C(O)C1(Oc2ccc3ccccc3c2)CCN(c2ccncc2)CC1 | 2.04%
CC(C)C(=O)N1CCCC12CCCN(C(=O)c1ccno1)C2 (centres undefined) | 8.34%
O=C(C1CCC1)N1CCC2(CC1)OCCO2 | 11.87%
O=C(O)c1c(-c2ccoc2)ncc2c1CCN(C1CCOC1)C2 (centres undefined) | 55.52%
CC(C)NC(=O)N1CCCC(c2nnc(CN3CCOCC3)n2C)C1 (centres undefined) | 10.02%
N#Cc1ccc(C(=O)N2CC[C@H]3[C@H]2CCN3CC2CC2)cc1 | 5.14%
CN1CCN(S(=O)(=O)C2CC2)Cc2cccnc21 | -5.9%
COc1ccc(CCNCc2c(C)nn(C)c2N(C)C)cc1OC | 7.74%
CN(CCN1CCCCCC1)C(=O)c1c(O)cccc1O | -46.57%
COc1ccccc1CN(Cc1cccnc1)Cc1nccs1 | 32.97%
CC(C(=O)NCc1ccnc(N2CCCCCC2)c1)n1cccn1 (centres undefined) | 53.33%

Structure (SMILES) | INHIBITION
Cn1cnc(S(=O)(=O)Nc2cc(C(N)=O)ccc2Cl)c1 | -53.5%
Cc1nc2cc(O)nn2c(C)c1CCC(=O)NCc1cc(Br)cs1 | 15.28%
CNc1cccc(C2CCN(C(C)=O)CC2)n1 | 28.4%
CS(=O)(=O)NCc1cncc2c1CCN(CC1CCOC1)C2 (centres undefined) | 52.05%
Cc1nccc(C2CN(C(=O)c3cncnc3)C2)n1 | 38.22%
O=C(O)C(c1ccc2c(c1)OCO2)N1CCCCCC1 (centres undefined) | 59.48%
O=c1n(Cc2ncccn2)nc(C2CCNCC2)n1-c1ccccc1 | -0.59%
CCn1cnnc1CNC(=O)N(C)Cc1cccc(OC(F)F)c1 | 64.16%
c1cc(CN2CCC(Cc3noc(C4CC4)n3)CC2)c2c(c1)OCO2 | 71.06%
CCc1nc(-c2ccc(NC(=O)N3CCC4(CC3)OCCO4)cc2)no1 | -16.82%
Cc1cc(C(=O)Nc2n[nH]c(C3CC3)n2)c2c(C)noc2n1 | -54.55%
O=C(Cc1c[nH]c2ccccc12)N1CCC(Nc2ccccc2)CC1 | -0.6%
Cc1nccc(NCc2cncc3c2CCN(CC2CCOC2)C3)n1 (centres undefined) | 22.23%
CC(C)c1nc(C2CCCN2c2cnc3ccccc3n2)no1 (centres undefined) | 1.41%
COC(=O)C(C)Sc1nnnn1C1CCOCC1 (centres undefined) | -53.55%
O=C(CCCN1CCOC1=O)Nc1cnn(-c2ccccc2Cl)c1 | -16.28%
CC(C)c1n[nH]c(C2CN(CCCS(C)(=O)=O)CCO2)n1 (centres undefined) | 69.11%
CCCc1nn(C2CCN(C(C)C)C2=O)c(=O)o1 (centres undefined) | -78.95%
C[C@@H]1CN(S(=O)(=O)N2CCCCCC2)C[C@@]1(O)C1CCC1 | 6.68%
c1ccc(CO[C@@H]2CC[C@H]3[C@H]2OCCN3Cc2ccsc2)nc1 | 22.62%
Cc1noc(C)c1S(=O)(=O)N(CC(N)=O)CC(C)C | 23.08%
Cc1ccnc(C2CCN(c3ccnc(C)n3)C2)n1 (centres undefined) | 17.24%
Cn1cc(CN2C[C@H]3CCN(C(=O)c4cscn4)C[C@H]3C2)cn1 | 34.24%

Structure (SMILES) | INHIBITION
CCCN(Cc1ccc(C#N)cc1)Cc1nnsc1Cl | 20.14%
Cc1ccccc1CC(C)NC(=O)Nc1cnn(CC(N)=O)c1 (centres undefined) | 81.1%
CC(NC(=O)C1CCN(S(N)(=O)=O)CC1)c1cccc(OC(F)F)c1 (centres undefined) | 1.42%
Cc1cccc(-c2ccc3nc(C4CCN(CC5CC5)CC4)nn3c2)c1 | -48.77%
COc1cc(CNC(=O)Nc2nnc(C(F)(F)F)s2)ccc1O | 45.4%
CN(C)CCCNC(=O)c1cc(-c2ccc3c(c2)CCO3)n[nH]1 | -4.01%
CC(C(=O)NCc1ccnc(N2CCOCC2)c1)n1cccn1 (centres undefined) | -7.02%
CC(C(=O)NCc1ccnc(N2CCCC2)c1)n1cccn1 (centres undefined) | 17.12%
Nc1nc2nc(C3CCCN(C(=O)c4cncs4)C3)ccc2s1 (centres undefined) | 52.82%
CC(c1cccc(O)c1)N(C)S(N)(=O)=O (centres undefined) | -21.47%
COc1ncc(NCc2cccc(C#N)c2)cc1C(N)=O | -7.69%
O=C(C1CCCC1)N1CCCC1c1nnc2n1CCCCC2 (centres undefined) | -15.83%
CCc1nnc2n1CCN(CC(=O)Nc1cc(C(C)(C)C)nn1C)C2 | 54.85%
CCOCCN1C[C@H](C(=O)Nc2cccnc2)[C@@H]2CCO[C@@H]2C1 | 8.18%
O=C1CCCN1Cc1ncn2c1CN(C(=O)c1cccc(F)c1)CCC2 | 21.33%
CC1(C)CN(C(=O)Nc2cc(C(F)(F)F)c[nH]c2=O)CCO1 | 33.92%
Cc1ccc(CCNC(=O)Cn2nc(C)n(Cc3ccccc3)c2=O)s1 | -8.8%
COCCOCC(=O)NCCCOC1CCCc2ccccc21 (centres undefined) | 12.22%
CN(C)CCn1c2c(ccc1=O)CCN(Cc1cnn(C)c1)CC2 | 19.16%
CCS(=O)(=O)N1CCC2(CC1)CN(CC1CCOC1)c1ccccc12 (centres undefined) | 17.89%
O=C1NCCN1C1CCN(CC(O)c2ccccc2F)CC1 (centres undefined) | -54.48%
CCC[C@H]1CN(S(=O)(=O)c2ccccc2)C[C@@H]1N | 24.12%
CC(NC(=O)c1ccc(Cl)cc1)c1nnc(SCC(N)=O)n1C (centres undefined) | 14.46%
